Source: PubChem (National Center for Advancing Translational Sciences (NCATS))
Compounds with a hit are over-represented: about 11% of the library has one in this group of screens.
Pf growth 48h: Primary qHTS for delayed death inhibitors of the malarial parasite plastid, 48 hour incubation; P. falciparum luciferase growth in erythrocytes, 48 h; Potency, µM (highest dose often 28.7 µM), without a hit: at the highest dose activity change, negative = inhibition, actives largely listed as inhibitors; 310,000 tested, 5.9% active; AID 504832, 2011; further: on the % scale 0 is the no-effect control and ±100 the full control effect
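Luciferase-expressing parasites in RBCs, 2% Hct / 0.1% parasitemia final; RPMI 1640 + 0.5% Albumax; 37 C, 5% CO2, one generation; luminescence read-out, lower signal = inhibition.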
Pf growth 96h: Primary qHTS for delayed death inhibitors of the malarial parasite plastid, 96 hour incubation. P. falciparum luciferase reporter growth, 96 h. Potency, µM (highest dose often 28.7 µM), inactives show top-dose activity change, negative = inhibition, most hits filed as inhibitors. 320,000 tested, 6.9% active; further: on the % scale 0 is the no-effect control and ±100 the full control effect
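Infected RBCs, 2% Hct / 0.05% parasitemia final; luciferase-reporter P. falciparum; cpd 96 h, 37 C, 5% CO2; luciferase detection reagent; luminescence.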
Sm TGR inh: qHTS Assay for the Inhibitors of Schistosoma Mansoni Peroxiredoxins; Schistosoma mansoni thioredoxin glutathione reductase (TGR), Q962Y6; purified TGR, DTNB reduction, TNB absorbance 405 nm; Potency, µM (highest dose often 114 µM), inactives show top-dose activity change, negative = inhibition, usual class: inhibitors; 360,000 tested, 3% active; AID 485364, 2010; further: on the % scale 0 is the no-effect control and ±100 the full control effect; nearly all actives have a fitted effect of over 60% in size
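TGR 20 nM + NADPH 100 uM (dispensed conc.), cpd preinc 15 min RT; start with NADPH (500 uM addition) then DTNB (15 mM addition). Kinetic TNB absorbance, 405 nm filter. Four-parameter Hill fit across titration.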
NS1 inh: qHTS Assay for Inhibitors of Influenza NS1 Protein Function; 270,000 tested, 0.4% active; Potency, µM (titrated, usually from 46.1 µM), for the others: at the highest dose activity, positive = more growth; AID 2326, 2010; calls by dose curve; further: actives are rising curves; nearly all actives have a fitted effect of over 50% in size
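Compounds were scored for reversing the slow growth caused by influenza A NS1 in S. cerevisiae, measured by optical density at 600 nm. Assay medium contained 2% galactose at pH 6.0; NS1-free yeast of the same strain were the positive control.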
AMA1 RON2 block: qHTS for Inhibitors of AMA1-RON; Towards Development of Antimalarial Drug Lead: Primary Screen | Potency, µM (series often up to 58.2 µM), for inactives: top-dose activity change, negative = inhibition, most hits filed as inhibitors | 360,000 tested, 0.2% active | AlphaScreen AMA1-biotinylated RON2 peptide binding | Plasmodium falciparum AMA1 (3D7) - RON2 peptide interaction;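 further: 0% = vehicle wells and -100% = peptide control; nearly all actives have a fitted effect of over 45% in size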
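AMA1 (3D7) with his tag at 25 nM final met compounds first, then biotinylated RON2 peptide at 25 nM; detection used donor plus acceptor beads, 10 µg/mL apiece, read by AlphaScreen after 30 min at room temperature.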
* marks the source's active call; other numbers are inactive results; ? = inconclusive; nt = no result shown. Unless noted, the call rests on the fitted dose curve; in most records, active means well fitted curve in the direction sought with a large enough effect; inconclusive means small, poorly fitted or top-dose-only effect, or another doubt; inactive means no such curve, though single readings can be large; an effect the other way counts as inactive or inconclusive. Potency means the concentration at half of the fitted maximal effect.

SMILES | Pf growth 48h | Pf growth 96h | Sm TGR inh | NS1 inh | AMA1 RON2 block
CCOc1ccc(C2=C(C=C(C#N)C#N)C(c3ccccc3)c3ccccc3O2)cc1 (centres undefined) | 3.7µM* | 4.0% | -2.6% | 4.8% | -17.9%
CCC1OC23CCCCC2C(C#N)(C(=N)O3)C1(C#N)C#N (centres undefined) | -16.0% | 251.5% | ? | -0.7% | 2.0%
CC1CCCC(C)N1CCCNC(=O)C(=O)Nc1ccc2nc3n(c(=O)c2c1)CCCCC3 (centres undefined) | 4.4% | 14.0% | -21.6% | -4.4% | 2.0%
Cc1cccc(N=N/C(=C\O)C(=O)c2cccs2)c1 | ? | 11.7µM* | -4.2% | nt | ?
CCC(C(=O)NCc1ccco1)n1nc(C)c2c(C)n(-c3ccccc3)nc2c1=O (centres undefined) | -13.8% | 14.7µM* | 6.8% | 16.7% | -0.9%
COc1cccc(CNc2ncc(C(=O)Nc3cc(OC)c(OC)c(OC)c3)c(C)n2)c1 | 10.4µM* | ? | 0.7% | 8.2% | 6.5%
Cc1cc(=O)oc2cc(O)cc(O)c12 | nt | nt | nt | nt | -4.7%
COc1ccc(NC(=O)Cn2c(=O)n(Cc3ccco3)c(=O)c3sc4ccccc4c32)cc1Cl | nt | nt | -10.8% | nt | nt
CCCCNC(=S)N(C)/N=C/c1c(C)[nH]c2ccccc12 | ? | 11.7µM* | 1.8% | -1.8% | -3.3%
COc1cccc(-c2cc(C(F)(F)F)n3nc(C(=O)N4CCCCC4c4cccnc4)cc3n2)c1 (centres undefined) | 3.7µM* | ? | -2.0% | nt | -0.6%
O=C(Nc1nc(-c2ccc(F)cc2)cs1)C1CCN(C(=O)c2ccc(F)cc2)CC1 | ? | 6.57µM* | -7.4% | nt | -5.5%
Cc1cccc(Cn2c(C)nc3c(N)c(C)c(C)cc32)c1 | 10.4µM* | ? | -1.4% | nt | -22.6%
O=C(CSc1nc(-c2cccs2)nc2cc(=O)[nH]n12)Nc1ccccc1 | nt | nt | -10.6% | nt | nt
O=c1c2ccccc2ncn1-c1cccc(Cl)c1 | 70.9% | -17.3% | 0.0% | 6.2% | -5.3%
COc1ccc(OC)c(S(=O)(=O)Nc2ccc(CC(=O)O)cc2)c1 | 4.9% | 13.1µM* | -3.3% | 2.6% | 14.5%
CC(N=C1NC(C)(C)Cc2ccccc21)C(=O)O (centres undefined) | 22.0% | 4.9% | 0.2% | 1.5% | 3.1%
CCc1ccc(CNC(=O)c2cnc3sc(N4CCOCC4)nn3c2=O)cc1 | nt | nt | -0.2% | nt | nt
COc1ccccc1-c1cc(C(F)(F)F)n2ncc(C(=O)N3CCc4ccccc4C3)c2n1 | 2.33µM* | ? | -24.5% | 5.7% | 22.8%
O=C(CC12CC3CC(C1)CC(CC(=O)NC1=NCCS1)(C3)C2)NC1=NCCS1 | 9.28µM* | nt | -5.3% | -5.6% | -6.3%
COC(=O)c1cc(NC(=O)c2cc3sccc3n2Cc2ccc(Cl)cc2)cc(C(=O)OC)c1 | nt | nt | 7.5% | nt | nt
CCC(C)NC(=O)Cn1nc(Cc2ccncc2)c2ccccc2c1=O (centres undefined) | -9.0% | 6.57µM* | 5.1% | -0.8% | -2.7%
CCOc1ccc(C(NC(=O)CC)c2c(O)ccc3ccccc23)cc1 (centres undefined) | 13.1µM* | ? | 1.8% | 24.2% | -3.0%
O=C(c1cnn2c(C(F)(F)F)cc(-c3ccc4c(c3)OCO4)nc12)N1CCCCC1 | -0.3% | 8.28µM* | 1.4% | -13.9% | 1.1%
Cc1ccc(C)c(OCC(O)CN2CCc3ccccc3C2)c1C (centres undefined) | 9.28µM* | 11.7µM* | -9.2% | 2.4% | -6.4%
Cc1cc(Br)ccc1NC(=O)CCS(=O)(=O)c1cccc2nonc12 | 0.0% | 16.2% | -2.2% | 0.6% | 2.9%
SMILES | Pf growth 48h | Pf growth 96h | Sm TGR inh | NS1 inh | AMA1 RON2 block
Cc1c(C(=O)N2CCCC2)c(S(=O)(=O)NCCc2ccccc2)c(C)n1C | 8.7% | 18.3% | -2.3% | -11.6% | 3.3%
CN(C)C(=O)CSc1nnc(-c2ccncc2)n1Cc1ccco1 | 19.4% | ? | 56.1% | nt | 4.0%
Cc1cc(Cl)nc(Cl)c1C(=O)N1CCOCC1 | -21.4% | ? | 0.6% | nt | 1.3%
COC(=O)c1ccccc1NC(=O)C1CCCC1 | 1.2% | -3.9% | -3.6% | -5.1% | -3.5%
COc1ccc(OC)c(-n2nnnc2SCC(=O)Nc2ccc3c(c2)OCCO3)c1 | 31.5% | 10.4µM* | 10.8% | 0.4% | -0.4%
Cc1csc2nc(O)c(C(=O)NCCCN3CCCC3=O)c(=O)n12 | -20.8% | -8.1% | -5.7% | nt | 2.7%
N#Cc1c(-c2ccc(Cl)cc2)ccnc1N1CCOCC1 | ? | 4.65µM* | 1.3% | nt | 26.1%
Cc1ccccc1CN1c2ccccc2S(=O)(=O)c2ccccc21 | nt | nt | 5.6% | nt | nt
NC(N)=NC(N)=Nc1cccc(Cl)c1 | ? | 10.4µM* | -8.3% | -1.4% | 7.1%
O=C(NCc1ccc(F)cc1F)[C@@H]1CCCN1C(=O)[C@@H]1CCCN1 | nt | nt | nt | nt | -24.6%
Cc1ccn2c(=O)c(C(=O)NCCCN3CCCCC3C)c(O)nc2c1 (centres undefined) | -12.2% | ? | 2.1% | -7.5% | -5.4%
Cc1ccc(CS(=O)(=O)Cc2ccc(C(=O)NC3CCCCCC3)o2)cc1 | ? | -6.1% | ? | 0.3% | -5.4%
CCN(Cc1ccc(NC(C)=O)cc1)CC1CCCN(CCc2cccc(OC)c2)C1 (centres undefined) | 11.7µM* | 11.7µM* | -18.8% | -12.4% | 9.3%
Cc1cc(NC(=O)c2cc3n(n2)C(C(F)(F)F)CC(c2ccco2)N3)no1 (centres undefined) | nt | 10.4µM* | 8.9% | -5.9% | -1.8%
O=C(c1cc2nc(-c3ccco3)cc(C(F)(F)F)n2n1)N1CCCCCC1 | ? | ? | 35.5µM* | -67.4% | -0.8%
CCOC(=O)Cc1csc(NC(=O)/C=C/c2ccc(Br)o2)n1 | 77.1% | ? | 10µM* | -41.5% | 2.4%
Cc1cc(N)n(-c2ccc(C(=O)O)cc2)n1 | 15.4% | ? | nt | 4.8% | -9.2%
CCOc1ccc(S(=O)(=O)NCc2cccnc2)cc1C(C)C | 29.5% | 0.1% | 1.1% | 1.9% | -3.2%
CCN(CC)CCCNC(=S)N(Cc1cccnc1)Cc1cc2cc(C)ccc2[nH]c1=O | 2.33µM* | 5.86µM* | -21.5% | -5.5% | -3.3%
